KDM5B inh: blocks human KDM5B histone demethylase activity. Q9UGL1. KDM5B demethylase, FDH-coupled NADH fluorescence (FDH is formaldehyde dehydrogenase). Potency, µM (highest dose often 57.7 µM), hits mostly inhibitors. 220,000 compounds, 2.6% hits. AID 1347165; active means well fitted inhibition curve with a large enough effect; further: nearly all actives have a fitted effect of over 70% in size
Target sequence (Q9UGL1 whole entry, looked up): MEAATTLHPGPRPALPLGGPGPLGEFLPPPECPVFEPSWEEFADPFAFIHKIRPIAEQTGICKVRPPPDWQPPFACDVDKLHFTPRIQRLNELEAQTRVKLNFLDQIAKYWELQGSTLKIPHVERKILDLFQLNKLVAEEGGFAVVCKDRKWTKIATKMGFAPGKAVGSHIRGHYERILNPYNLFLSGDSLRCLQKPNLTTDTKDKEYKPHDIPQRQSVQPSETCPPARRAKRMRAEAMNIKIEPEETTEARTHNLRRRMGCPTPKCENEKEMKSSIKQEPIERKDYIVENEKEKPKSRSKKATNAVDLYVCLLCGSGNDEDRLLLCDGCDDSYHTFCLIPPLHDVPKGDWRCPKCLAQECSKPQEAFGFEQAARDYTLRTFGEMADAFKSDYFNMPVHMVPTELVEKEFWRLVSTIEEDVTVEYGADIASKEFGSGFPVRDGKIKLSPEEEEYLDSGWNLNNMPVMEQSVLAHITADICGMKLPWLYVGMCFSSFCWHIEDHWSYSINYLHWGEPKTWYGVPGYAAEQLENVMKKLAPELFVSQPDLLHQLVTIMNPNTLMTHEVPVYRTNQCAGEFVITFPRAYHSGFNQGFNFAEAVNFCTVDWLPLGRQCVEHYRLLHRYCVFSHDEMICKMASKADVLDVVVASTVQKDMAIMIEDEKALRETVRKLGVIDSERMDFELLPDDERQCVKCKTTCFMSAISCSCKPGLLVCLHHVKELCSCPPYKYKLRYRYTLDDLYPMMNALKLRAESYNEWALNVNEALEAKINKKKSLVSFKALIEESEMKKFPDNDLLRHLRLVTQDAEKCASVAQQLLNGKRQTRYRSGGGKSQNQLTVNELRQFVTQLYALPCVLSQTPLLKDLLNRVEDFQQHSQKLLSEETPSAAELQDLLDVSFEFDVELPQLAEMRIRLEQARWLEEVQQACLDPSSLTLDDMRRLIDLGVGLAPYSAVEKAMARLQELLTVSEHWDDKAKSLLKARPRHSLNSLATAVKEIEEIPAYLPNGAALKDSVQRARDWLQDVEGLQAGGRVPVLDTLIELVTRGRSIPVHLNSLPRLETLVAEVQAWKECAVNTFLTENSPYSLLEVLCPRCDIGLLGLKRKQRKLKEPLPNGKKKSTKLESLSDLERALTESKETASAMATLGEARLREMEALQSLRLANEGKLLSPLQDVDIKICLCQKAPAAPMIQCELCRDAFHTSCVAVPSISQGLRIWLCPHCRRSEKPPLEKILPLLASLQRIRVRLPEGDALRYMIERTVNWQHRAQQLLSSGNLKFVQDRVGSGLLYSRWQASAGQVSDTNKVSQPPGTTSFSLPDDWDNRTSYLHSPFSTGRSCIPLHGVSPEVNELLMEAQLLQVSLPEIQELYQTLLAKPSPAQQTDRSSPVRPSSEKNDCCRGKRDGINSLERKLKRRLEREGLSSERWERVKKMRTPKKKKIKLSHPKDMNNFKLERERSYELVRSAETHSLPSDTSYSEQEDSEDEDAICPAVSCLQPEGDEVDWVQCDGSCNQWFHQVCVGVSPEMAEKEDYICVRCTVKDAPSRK
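Inhibition is measured as reduced NADH fluorescence generation from FDH coupling to formaldehyde release. Truncated KDM5BΔAP at 200 nM final acts on H3K4me3 peptide (12.5 µM in substrate mix) in pH 7.5 HEPES buffer with Tween-20, 30 min, room temperature.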
Large screens that a line does not name were inactive. The full list was thinned out, with hits kept by preference.

CCNC(=O)O[C@@H]1CO[C@H]2[C@@H]1OC[C@@H]2NC(=S)Nc1ccccc1	none
Cc1cccc(-c2[nH]ncc2CNC(=O)c2cccc(N(C)C)c2)c1	KDM5B inh 28µM
O=C(CSc1nc2cc3c(cc2c(=O)n1Cc1ccco1)OCO3)Nc1ccc(F)cc1	none
Cc1ccc(NC(=O)CSc2nc(-c3ccccc3Cl)nc3cc(=O)[nH]n23)c(C)c1	none
COc1cccc(-c2nc(N3CCOCC3)cc3c2CN(Cc2ccccc2)C3=O)c1OC	KDM5B inh 31.6µM
COc1ccccc1-c1nnc([C@H]2CCN(Cc3ncc[nH]3)C2)o1	KDM5B inh 40µM
COCCNc1ncccc1-c1noc([C@@H]2CCCN2Cc2ccco2)n1	KDM5B inh 28.2µM
COc1cc(/C=C2\NC(=O)NC2=O)cc(I)c1OCc1ccc(F)cc1	none
COCCCNC(=O)c1ccc(Cn2ccn3nc4c(c3c2=O)CCCC4)cc1	none
Cc1cn2nc(C(=O)Nc3ccc(N(C)C)cc3)cc2c(N2CCCC2)n1	none
CC(=O)Nc1ccc(CC(=O)N2CCc3c(nc4cc(-c5ccccc5Cl)[nH]n4c3=O)C2)cc1	KDM5B inh 25µM
CN(C)CCNCC1CCCO1 (centres undefined)	none
CN(Cc1ccc(F)cc1)c1ccc2ncc(Nc3ccnc(N4CCOCC4)c3)n2n1	KDM5B inh 28µM
COc1cccc(Nc2cnc3ccc(N4CCOCC4)nn23)c1	none
CC(C)c1ccc(-c2nn(-c3ccccc3)cc2/C=N/O)cc1	none
C/C(=N/Nc1cc(C(F)(F)F)ccc1Cl)c1cccc(Br)c1	none
CN1Cc2ccc(NCc3ccccc3)nc2C(C)(C(=O)NC2CCC2)C1 (centres undefined)	none
O=C(Nc1cccnc1Oc1ccccc1)c1cc(F)cc(F)c1	none
Cc1ccc(NCC(=O)N2CCN(S(=O)(=O)c3ccc4ccccc4c3)CC2)cc1F	none
NC(Cc1ccccc1)C(=O)N1CCN(c2ccccn2)CC1 (centres undefined)	KDM5B inh 22µM
CCOc1ccc(N/C=C/C(=O)c2ccc(-c3ccccc3)cc2)cc1	none
COC(=O)C(NC(=O)N1CCCCCCn2c(nnc2-c2ccc(F)cc2)CC1)C(C)C (centres undefined)	none
O=C(/C=C/c1ccccc1OCc1cccnc1)c1ccc(O)cc1	none
NC(=O)NC(=O)COC(=O)c1ccc2c(c1)OCCO2	none
CCn1cc(-c2ccc(Cl)cc2)cc1C(=O)NCC(=O)OC	none
CC(=O)Nc1ccc(SC(C)C(=O)c2ccc3c(c2)CCC3)cc1 (centres undefined)	none
Cc1nnc(SCc2nnc(-c3ccc(F)cc3)o2)n1-c1ccccc1	none
O=C(NCc1cnccn1)c1ccc(-c2ncc3cnc(C4=CCOCC4)cn23)cc1	KDM5B inh 35µM
CCC(C(=O)NC12CC3CC(CC(C3)C1)C2)c1ccccc1 (centres undefined)	none
Cn1cc(C(=O)N2CCN(S(=O)(=O)c3cccc(F)c3)CC2)c2ccccc21	none
O=C(O)C1Cc2nc[nH]c2CN1C(=O)CCc1cn2ccccc2n1 (centres undefined)	KDM5B inh 11µM
COc1ccc(-c2cc(=O)n3[nH]c(C)c(-c4ccc(OC)cc4)c3n2)cc1	none
CCN(CC)C(=O)CN(C1CCCCC1)S(=O)(=O)c1ccc(Br)cc1	none
O=c1[nH]c2cc3c(cc2cc1CN1CC[C@H](O)C1)OCO3	KDM5B inh 28µM
CC(C)c1ccc(CNC(=O)c2cc3n(n2)CC(c2ccc(Cl)cc2)OC3)cc1 (centres undefined)	none
Cc1ccc(C(=O)NC2(C(F)(F)F)C(=O)Nc3c2c(=O)[nH]c(=O)n3Cc2ccco2)cc1 (centres undefined)	none
Cc1cccc(C)c1NC(=O)Cn1ccn2nc3c(c2c1=O)CCCCC3	none
O=C(CN1CCN(Cc2cccc3cccnc23)CC1)NC1CC1	none
CC(C)c1ccc(CN2CCC3(CC2)COCCN3C(=O)OCc2ccccc2)cc1	none
COc1ccc(C)cc1NC(=O)CC(C)(C(=O)O)c1ccccc1 (centres undefined)	none
COc1ccc(-c2ccc3c(c2)C(=O)N2CC[C@H](NC(=O)c4cccs4)[C@H]2C(=O)N3)c(OC)c1	KDM5B inh 28µM
Cc1ccc(-c2cc(C(=O)OCC(=O)NC(=O)NC(C)(C)C)c3ccccc3n2)o1	none
Fc1ccc(CNc2cc3c(cn2)CN(Cc2ccncc2)CCN3)cc1	none
Cc1ccc2nc(CCCO)[nH]c2c1	none
O=C(Nc1ncc(-c2cccc(F)c2)c2c1OCC2)c1ccc(F)c(Cl)c1	KDM5B inh 22µM
CCn1c(=O)n(CC)c2cc(Sc3ccccc3)c(NC(=O)c3ccccc3)cc21	none
Cn1c(=O)c2c(nc(SCc3ccccc3)n2Cc2ccccc2)n(C)c1=O	none
Cc1ccccc1-c1[nH]nc2ncc(-c3ccccc3F)nc12	KDM5B inh 35µM
Cc1ccc(Cl)cc1NC(=O)Nc1nnc(N(C)Cc2ccccc2)s1	none
O=C(COC(=O)c1cc(=O)c2ccccc2o1)c1ccc(OC(F)F)cc1	none
CCN(C(=O)CSc1nc(CN2CCOCC2)nc2ccccc12)C1CCS(=O)(=O)C1 (centres undefined)	none
O=C(NCCCc1ccccc1)c1cccc2cccnc12	none
O=C(O)c1ccc(-c2cccnc2)cc1	none
C/C(=N/NC(=O)c1cccs1)c1ccc(-c2ccccc2)cc1	none
O=C(Cc1ccc2c(c1)OCO2)N1CCc2onc(-c3cccc(F)c3)c2C1	none
Cc1ccc(NS(=O)(=O)c2cc([N+](=O)[O-])ccc2N/N=C/c2ccc(-c3ccccc3)cc2)c(C)c1	none
O=C(Nc1cccc2ncccc12)c1ccc(Oc2ccccc2)cc1	none
Cc1ccc(S(=O)(=O)CC(=O)c2ccc(F)cc2)cc1C	none
O=C(COc1cc(OCC(=O)N2CCNC2=O)c(Cl)cc1Cl)N1CCNC1=O	none
S=C(NCCSc1ccc(Cl)cc1)NC1CC1	none
CCC(C)c1ccccc1NC(=O)c1ccc(SC)cc1OC (centres undefined)	none
CS(=O)(=O)Oc1ccc2c(c1)O/C(=C\c1ccc3c(c1)OCO3)C2=O	none
O=C(NC1CCCCCC1)c1nc(Cc2c[nH]c3ccccc23)no1	none
CC1CCC(=C(C#N)C(=O)NC2CC2)CC1 (centres undefined)	none
NC(N)=N/N=C/C(Br)=C/c1ccccc1	none
CC(=O)OCc1cnc(C)c2oc(=O)c(-c3nc(-c4ccccc4)no3)cc12	none
CC(=O)N1CCC2(CC1)OC(=O)C(C)=C2C(=O)NCCN1CCCCCC1	none
O=c1cc(-c2cccnc2)nc(-c2ccc(CN3CC[C@@H](O)C3)cc2)[nH]1	none
Cc1ccc(/C=N/Nc2ccnc3cc(Cl)ccc23)s1	none
O=C1NCCCCCCN(Cc2ccncc2)[C@@H]2CN(S(=O)(=O)c3ccc4c(c3)CCC4)CC[C@H]12	none
COc1ccc(OC2CCN(C(C)=O)CC2)c(C(=O)NC(C)c2cn(C)nc2C)c1 (centres undefined)	KDM5B inh 32µM
O=C(Nc1ccccc1Cl)c1nc2ccccc2nc1N1CCCCC1	none
Cc1oc2cc(OC(=O)c3cccs3)ccc2c(=O)c1-c1ccccc1	none
O=C(NCCc1cnc(-c2ccccc2)[nH]1)c1ccc(-c2ccccc2)cc1	none
Cc1ccccc1CC(=O)NCc1nnc2ccc(-c3ccccc3)nn12	KDM5B inh 32µM
Nn1cnc2ccccc21	none
COc1cccc(-c2nc(S(=O)(=O)c3ccc(C)cc3)c(N3CCOCC3)o2)c1	none
CN(C)c1cccc(-c2cc(-c3cn[nH]c3)c3cncn3c2)c1	KDM5B inh 40µM
